Results on 40 compounds are retold here after PubChem BioAssay (EPA / NIEHS).

Calls of active or inactive are those of the source. The calls were made as follows: active = hit-call score of the fitted dose curve at least 0.9, where 1 is the maximum; inactive = score below 0.9.

The assay deals with Cellular tumor antigen p53 (Homo sapiens) (UniProt P04637). The assay can be described thus: ATG_p53_CIS: Attagene CIS-FACTORIAL HepG2 Assay for human p53 Transcription Factor (AID 2282994). Particulars: HepG2 p53 cis-element reporter, Attagene mRNA; actives raise or lower the signal. How it is done: ATG_CIS is a cell-based, multiplexed-readout assay that uses HepG2, a human liver cell line, with measurements taken at 24 hours after chemical dosing in a 24-well plate.ATG_p53_CIS is one of 52 assay component(s) measured or calculated from the ATG_CIS assay. It is designed to make measurements of mRNA induction, a form of inducible reporter, as detected with fluorescence intensity signals by Reverse transcription polymerase chain reaction (RT-PCR) and Capillary electrophoresis technology.Data from the assay component ATG_p53_CIS was analyzed into 1 assay endpoint. This assay endpoint, ATG_p53_CIS, was analyzed with bidirectional fitting relative to DMSO as the negative control and baseline of activity. Using a type of inducible reporter, measures of mRNA for gain or loss-of-signal activity can be used to understand the reporter gene at the transcription factor-level as they relate to the gene TP53. Furthermore, this assay endpoint can be referred to as a primary readout, because this assay has produced multiple assay endpoints where this one serves a reporter gene function. To generalize the intended target to other relatable targets, this assay endpoint is annotated to the dna binding intended target family, where the subfamily is tumor suppressor.
Cellular tumor antigen p53 (Homo sapiens), sequence (P04637 whole entry, looked up): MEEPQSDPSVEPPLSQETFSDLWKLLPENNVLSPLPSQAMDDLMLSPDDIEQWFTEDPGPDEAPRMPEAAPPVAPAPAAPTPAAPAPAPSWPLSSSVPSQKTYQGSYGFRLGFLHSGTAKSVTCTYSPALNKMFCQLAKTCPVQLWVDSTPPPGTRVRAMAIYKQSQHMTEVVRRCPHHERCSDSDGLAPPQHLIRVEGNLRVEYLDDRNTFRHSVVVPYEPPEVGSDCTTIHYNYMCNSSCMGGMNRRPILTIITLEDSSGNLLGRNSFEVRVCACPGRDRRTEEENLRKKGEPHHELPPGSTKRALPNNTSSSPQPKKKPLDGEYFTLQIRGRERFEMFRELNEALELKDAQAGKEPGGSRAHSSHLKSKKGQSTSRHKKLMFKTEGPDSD
Human liver HepG2 cells are transiently transfected with multiple reporter transcription units (MRTUs) in 6-well plates using FuGene 6 reagent (Roche; 3 ml FuGene/1 mg DNA). The MRTU constructs are regulated by a cis-regulating element (promoter). […] A major difference between the CIS and TRANS system is that in CIS activities of endogenous TFs are measured, whereas the TRANS assay evaluates changes in activities of exogenous, chimeric NR-Gal4 proteins. […] At the end of 24 hour incubation, total RNA was isolated using TriZol reagent (Invitrogen). The isolated RNA is then reverse-transcribed using oligo(dT) primer and Mo-MLV reverse transcriptase (Invitrogen) with DNAse I (Ambion) treatment for 30 min. The one-tenth of the produced cDNA was amplified by PCR using Taq DNA polymerase (Invitrogen) and two reporter sequence-specific primers. The PCR products were fluorescently labeled by primer extension with 6-arboxyfluorescein (6-FAM) 5'-labeled reporter sequence-specific primer (2 min at 95 C, 20 s at 68 C and 10 min at 72 C) and these products were digested with 5U of HpaI (New England Biolabs) for 2h at 37 C. The fragments were purified using Qiaquick PCR columns (Qiagen), analyzed on an ABI 3130xL genetic analyzer (Applied Biosystems) with peak positions identified by using a set of X-rhodamine (ROX)-labeled MapMarker1000 molecular weight standards (BioVentures). The raw capillary electrophoresis data was processed using Attagraph software (Attagene).
As for `CCCCCC/C=C/CCCCCCCC(=O)O`, the call was inactive.

With `CC(C)CC=C(C=O)c1ccccc1`, the result was inactive.

Take `CC1=CCC(=O)O1`: the call was inactive.

On to `O=C(O)CCC(F)(F)C(F)(F)C(F)(F)C(F)(F)C(F)(F)C(F)(F)C(F)(F)F`, for which the AC50 was 204 µM (active).

As for `COc1ccccc1C=O`, the outcome was inactive.

Regarding `O=C1OC(=O)c2ccc3c4c(ccc1c24)C(=O)OC3=O`, the compound was classed as inactive.

As to `CC1CCCCC1`, the call was inactive.

With `CCOC(C=C(C)CCC=C(C)C)OCC`, the result was inactive.

As for `O=C(Cl)C(F)(F)C(F)(F)C(F)(F)C(F)(F)C(F)(F)C(F)(F)F`, the compound was classed as inactive.

In the case of `CCc1cccc(C)c1N(C(=O)C(=O)O)C(C)COC` (stereo not given), the compound was classed as inactive.

Regarding `O=S(=O)(O)CCC(F)(F)C(F)(F)C(F)(F)C(F)(F)C(F)(F)C(F)(F)C(F)(F)C(F)(F)F`, the compound was called inactive.

For the compound `CCN(CC)c1ccc2c(c1)Oc1cc(N(CC)CC)ccc1C21OC(=O)c2ccccc21`, the compound was classed as inactive.

On to `OCC(F)(F)C(F)(F)C(F)(F)CO`, for which the outcome was inactive.

Take `Brc1nc2ccccc2s1`: the outcome was inactive.

Turning to `O=C(O)C(F)(F)C(F)(F)C(F)(F)C(=O)O`, the compound was called inactive.

Take `O=C(O)CCC(F)(F)C(F)(F)C(F)(F)F`: the call was inactive.

As to `Cc1cc(O)c(C(C)(C)C)cc1C(C)(C)C`, the result was inactive.

For `CC(C)=CCCC(C)O` (stereo not given), the call was inactive.

With `CCC(=O)OC(C)c1ccccc1` (stereo not given), the compound was classed as inactive.

As for `O=C=NCc1cccc(CN=C=O)c1`, the compound was called inactive.

For the compound `OCC(O)CC(F)(F)C(F)(F)C(F)(F)C(F)(F)C(F)(F)C(F)(F)C(F)(F)C(F)(F)F` (stereo not given), the outcome was inactive.

As for `C[C@]12CC[C@H]3C(=CCc4cc(O)ccc43)[C@@H]1CCC2=O`, the outcome was inactive.

With `CCCC(=O)OCC(COC(=O)CCC)OC(=O)CCC`, the AC50 is 89.1 µM (active).

As to `O=C1c2ccccc2C(=O)c2c(Cl)cccc21`, the outcome was inactive.

`FC(F)(F)C(F)(F)C(F)(F)CC1CO1` (stereo not given): the outcome was inactive.

Take `OCCC(O)CO` (stereo not given): the call was inactive.

Regarding `CCOCOCC`, the outcome was inactive.

In the case of `CCCCCCCCCCCC(=O)Cl`, the call was inactive.

Take `CCOC(=O)CC(=O)C(F)(F)C(F)(F)F`: the call was inactive.

As for `O=c1cccc[nH]1`, the call was inactive.

Consider `CC1=CCC2C(=O)OC(=O)C2C1` (stereo not given), for which the result was inactive.

In the case of `CC(C)OC=O`, the outcome was inactive.

With `O=S(=O)(O)CCC(F)(F)C(F)(F)C(F)(F)C(F)(F)F`, the call was inactive.

In the case of `OCC(F)(F)C(F)(F)C(F)(F)C(F)(F)C(F)(F)C(F)(F)CO`, the compound was called inactive.

For `O=C(O)C(F)(F)C(F)(F)C(F)(F)OC(F)(C(F)(F)F)C(F)(F)F`, the call was inactive.

On to `CC(C)(C)c1cc(CCC(=O)NCCCCCCNC(=O)CCc2cc(C(C)(C)C)c(O)c(C(C)(C)C)c2)cc(C(C)(C)C)c1O`, for which the outcome was inactive.

As for `COCCC(=O)OC`, the result was inactive.

With `Cc1cccc(C)n1`, the result was inactive.

`CC(C)Nc1ccc(NC(C)C)c2c1C(=O)c1ccccc1C2=O`: the result was inactive.

With `CCOCN(C(=O)CS(=O)(=O)O)c1c(C)cccc1CC`, the compound was classed as inactive.

The term AC50 denotes the midpoint of the concentration-response curve, whichever way the signal moves.
